# Screens (PubChem)
# This is one part of a sample in which hits are shown more often than they occur.
# TTR transcr act – increases transthyretin transcription; SH-SY5Y TTR promoter Gaussia luciferase, luminescence; 100% = recombinant luciferase protein wells; activation, % at 16.7 µM; 1.3% of 92,000 active;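 active = activation above the mean of all tested compounds plus 3 SD, cut at about 9.5% in these data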;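 note: cells exposed to compounds for one day before reading; 0% = median of all test compound wells on the plate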
# HuH7 TTR inh – counter-screen for TTR activators: TTR transcription inhibitors in HuH7 cells. inhibition, % at 16.7 µM. HuH7 TTR promoter-Gaussia luciferase reporter, luminescence. 4% of 1,100 active. AID 1117279. shares compounds with TTR transcr act;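 active = average inhibition above the solvent-only control wells' mean plus 3 SD, cut at about 15% in these data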;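 note: 0% = cells with DMSO only and 100% = cells with inhibitor control FD; inhibitors lower well luminescence so higher value means more inhibition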
# TTR up confirm – confirmation of human transthyretin transcription activators. activation, % at 16.7 µM. AID 1117280. shares compounds with TTR transcr act. 1,100 tested, under 10 active. SHSY5Y TTR promoter Gaussia luciferase, luminescence; 100% = purified Lucia enzyme wells, no cells;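 active = mean activation above a set limit taken from the earlier primary screen, cut at about 11% in these data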;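 note: 0% = DMSO-treated cells and 100% = recombinant Lucia luciferase without cells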
# Starred values were filed as active, the others as inactive.
SMILES,TTR transcr act,others
CCOc1ccc(C(=O)NCc2ccccc2OC)cc1,15*,HuH7 TTR inh=-12;TTR up confirm=0
CC(C)(C)OC(=O)N1Cc2ccccc2C[C@H]1C(=O)O,-2,
Nc1nc(SCc2ccccn2)c2ncn(C3CCCC3)c2n1,0,
c1ccc(NC2=NCCN2CC2CCC2)cc1,-1,
COc1ccc([N+](=O)[O-])cc1NC(=O)c1cccnc1,0,
CC1(c2cccc(Br)c2)NC(=O)N(CC(=O)Nc2ccc(N3CCCCC3)cc2)C1=O (stereo unspecified),0,
C[C@@H]1CN([C@H](C)CO)C(=O)Cc2cc(NC(=O)CCC(F)(F)F)ccc2O[C@@H]1CN(C)C(=O)Nc1ccccc1,3,
CCOc1cc2c(C)cc(=O)oc2cc1Cl,0,
Cc1ccc(N(CC(=O)NC(C)(C)C)C(=O)CCC(=O)Nc2nccs2)cc1C,9.7*,HuH7 TTR inh=-11;TTR up confirm=-1
Cc1ccc([C@H]2C[C@@H](O)[C@H](n3cc(-c4ccc(F)cc4)nn3)CN2C(=O)c2cccs2)cc1,11*,HuH7 TTR inh=15*;TTR up confirm=0
CCCC1=C(C(=O)OCC)C(c2ccco2)n2ncnc2N1 (stereo unspecified),0,
CCN(CC)c1ccc(/C=N/NC(=O)c2ccc([N+](=O)[O-])cc2)cc1,0,
CC(C)CC(N)c1csc(Nc2ccc(C(=O)c3ccccc3)cc2)n1 (stereo unspecified),0,
C=C(C)COc1ccc2c(c1)CCC1C2CCC2(C)C(=O)C(=NO)CC12 (stereo unspecified),0,
CCC(=O)N1CCC(c2ccc(OC)cc2)=N1,7,
Cn1cccc1/C=N/NC(=O)Cc1ccccc1,1,
O=C(O)CSc1nnc(COc2cccc3ccccc23)o1,-1,
CCOC(=O)c1sc(N(Cc2ccccc2)C(=O)CCl)nc1C,-1,
C/C(=N\NC(=O)c1cccs1)c1cccnc1,9.9*,HuH7 TTR inh=-5;TTR up confirm=0
CC1(C(=O)Nc2ccc3c(c2)OCCO3)CCC(=O)N1CC(F)(F)F (stereo unspecified),-2,
NC(=O)c1oc2ccccc2c1NC(=O)c1nc2ccccc2s1,-1,
CCc1ccccc1NC(=O)c1ccc(OCc2c(C)noc2C)cc1,49*,HuH7 TTR inh=-12;TTR up confirm=1
COC(=O)c1ccc2nccnc2c1,0,
COc1ccc2[nH]cc(CCNC(=S)NC3CCCC3)c2c1,1,
CC(=O)C1=CCC(c2ccc(F)cc2)N(S(=O)(=O)c2ccc(C)cc2)C1 (stereo unspecified),-1,
SMILES,TTR transcr act,others
COc1cccc(C(=O)C2CCCN(C(=O)c3ccc(C#CC(C)(C)O)cc3)C2)c1 (stereo unspecified),0,
O=C(NC1CCCCC1)c1cccc(S(=O)(=O)N2CCOCC2)c1,2,
Cn1c(=O)c2c(nc(CN3CCc4ccccc4C3)n2Cc2ccccc2)n(C)c1=O,-3,
COc1ccc2[nH]c3c(Cl)ncnc3c2c1,16*,HuH7 TTR inh=19*;TTR up confirm=-1
O=C(CN1CCC2(CC1)OCCO2)c1ccc2cc[nH]c2c1,-1,
Cc1ccc(CN2C(=O)N/C(=C\c3ccc(-c4ccc(C(=O)O)cc4C)o3)C2=O)cc1,11*,HuH7 TTR inh=-18;TTR up confirm=0
CCC(C)CCN1C(N(C)C)=NC[C@@H]1CC(C)C (stereo partly specified),12*,HuH7 TTR inh=-3;TTR up confirm=-1
Cn1cccc1/C=N/NC(N)=S,1,
Nc1ncnc2c1ncn2[C@H]1C[C@H](O)[C@@H](CO)O1,9,
CC(C)C[C@H]1CN=C(Nc2ccccc2)N1CC(C)C,-1,
COc1ccc(/C=N/N2CCN(C)CC2)c(OC)c1OC,4,
CCCCCCCC(=O)NC1=NC(=O)C(C)(C)S1,13*,HuH7 TTR inh=3;TTR up confirm=1
C=CCN1C(=O)[C@H](CC(=O)N2CCOCC2)[C@@]2(C(=O)OCC)CCCC=C12,2,
COc1ccc(-n2c(=O)c3c4c(sc3n3c(=S)[nH]nc23)CCC4)cc1,-2,
CCOCCCNC(=O)c1cc(C)nn1-c1ccccc1,0,
NC1=NC[C@H](c2ccccc2)N1CC1CCCCC1,15*,HuH7 TTR inh=-3;TTR up confirm=-1
C[C@H](NC(=O)[C@H]1N2C(=O)c3ccccc3C2SC1(C)C)C(=O)N1CCCCC1 (stereo partly specified),5,
O=C(NNc1c2ccccc2nc2ccccc12)C(O)c1ccccc1 (stereo unspecified),2,
CNCCCOc1cccc(OC(C)C)c1,-1,
C[C@H](CO)N1C[C@H](C)[C@@H](CN(C)C(=O)c2ccc(F)cc2)Oc2cc(Br)ccc2S1(=O)=O,1,
N/C(=N\OC(=O)c1ccccc1)c1cccnc1,10*,HuH7 TTR inh=-11;TTR up confirm=2
Cc1ccc(CC(CC(=O)Nc2cccc(C(F)(F)F)c2)C(=O)O)cc1 (stereo unspecified),5,
O=C(NC1CCCCN(Cc2ccc(Cl)cc2)C1=O)c1ccccn1 (stereo unspecified),-1,
CCc1cc(=O)oc2c(C)c(OCC(=O)NCCCN3CCOCC3)ccc12,6,
O=[N+]([O-])c1cccc(-c2ccc(SCc3ccccn3)nn2)c1,1,
SMILES,TTR transcr act,others
Cc1oc(-c2ccccc2)cc1C(=O)NC1CCN(Cc2ccccc2)CC1,9.8*,HuH7 TTR inh=0;TTR up confirm=0
COC(=O)[C@]12C[C@H](CC(=O)N3CCN(C(=O)c4ccco4)CC3)C(=O)N(Cc3ccc(Cl)cc3Cl)C1=C[C@H](C(C)(C)C)O[C@@H]2C,-2,
CSc1ccccc1NC(=O)COC(=O)CCC(=O)c1ccc(F)cc1,-1,
O=C(CNC(=O)c1ccccc1)OC1CCCCC1,1,
Cc1ccc(S(=O)(=O)N2C[C@H]3[C@H]4C(=O)N(c5ccccc5)C(=O)[C@H]4C[C@H](OC(=O)NCc4ccco4)[C@@]3(O)C2)cc1,-1,
Cc1cccc(NC(=S)N(CCN(C)C)Cc2cc3cc(C)ccc3[nH]c2=O)c1,4,
COCCCNC(=O)c1cc(Sc2ccc(F)cc2)nc2ccccc12,1,
Cc1cc(C(=O)N2CCC2(C)C(=O)NS(=O)(=O)c2ccccc2Cl)nn1C (stereo unspecified),3,
S=c1[nH]nc(-c2cc(-c3ccccc3)n[nH]2)n1/N=C/c1ccccc1,11*,HuH7 TTR inh=-15;TTR up confirm=1
COc1ccc(C(=Cc2ccccc2[N+](=O)[O-])C(=O)O)cc1,0,
Cc1ccc(S(=O)(=O)NCC(c2ccco2)N2CCc3ccccc32)cc1 (stereo unspecified),-1,
CCOc1ccc(C(=O)CCC(=O)NNC(=O)c2ccccc2O)cc1,-1,
COc1ccc(NC(=O)c2c(C)nn(-c3ccccc3)c2Cl)cc1,1,
Cc1ccc(C(=O)CSc2nnc(-c3cccs3)n2C)o1,0,
CC(=O)N/C(=C/c1ccc(OS(=O)(=O)c2ccc(C)cc2)cc1)C(=O)Nc1ccc(C(=O)O)cc1,0,
CCN1C(=O)[C@@H]2[C@H](C1=O)[C@@H]1C(=O)Nc3ccccc3C(=O)N1[C@@H]2c1ccc(OC)cc1,11*,HuH7 TTR inh=-12;TTR up confirm=0
